# In PubChem BioAssay AID1159580 (chemical genetic matrix, 2015):
# “And” between values parts separate entries of the source, which are not always exact repeats. Equal values may be shown once. Among all 5,500 compounds or so, about 2,000 (36%) were called active. About 18% were inconclusive and are not listed. Some of the results follow. Values without a mark were called inactive. No stated cut-off is given here; in the data, active means normalized growth mostly below about 0.91 (no sharp cut-off); inconclusive means no clear call, values can overlap the other calls; inactive means mostly above about 0.92.
# Assay: chemical genetic growth profiling, strain panel (AID 1159580);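 further: tested at 20 µM; growth read once vehicle control cultures reached saturation at 30 °C; 1 = growth at the plate median or of vehicle wells; lower values mean less growth of the strain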
# Conditions: S. cerevisiae deletion strains, growth OD
smiles,measurement,setting,value
CN1CCN(C2=Nc3cc(Cl)ccc3Nc3ccccc32)CC1,normalized growth,"locus YAL013W, strain DEP1, hits give low values",1.02
same,normalized growth,"locus YAL021C, strain ccr4, hits give low values",0.991
same,normalized growth,"locus YAL026C, strain drs2, hits give low values",0.953
same,normalized growth,"locus YAL030W, strain snc1, hits give low values",1.01
same,normalized growth,"locus YAL040C, strain CLN3, hits give low values",1.01
same,normalized growth,"locus YBL061C, strain skt5, hits give low values",0.968
same,normalized growth,"locus YBR009C, strain hhf1, hits give low values",1.01
same,normalized growth,"locus YBR021W, strain FUR4, hits give low values",0.979
same,normalized growth,"locus YBR023C, strain chs3, hits give low values",0.987
same,normalized growth,"locus YBR171W, strain sec66, hits give low values",0.975
same,normalized growth,"locus YBR229C, strain ROT2, hits give low values",1.01
same,normalized growth,"locus YBR231C, strain swc5, hits give low values",0.988
same,normalized growth,"locus YBR279W, strain paf1, hits give low values",0.983
same,normalized growth,"locus YCL011C, strain gbp2, hits give low values",0.984
same,normalized growth,"locus YCL016C, strain dcc1, hits give low values",0.954
same,normalized growth,"locus YCL029C, strain bik1, hits give low values",1.01
same,normalized growth,"locus YCL061C, strain MRC1 (second series), hits give low values",1
same,normalized growth,"locus YCL061C, strain MRC1, hits give low values",0.984
same,normalized growth,"locus YCL069W, strain vba3, hits give low values",0.981
same,normalized growth,"locus YCR088W, strain abp1, hits give low values",0.985
same,normalized growth,"locus YDL005C, strain med2, hits give low values",0.984
same,normalized growth,"locus YDL035C, strain GPR1, hits give low values",1
same,normalized growth,"locus YDL040C, strain nat1, hits give low values",1
same,normalized growth,"locus YDL074C, strain BRE1, hits give low values",0.935
same,normalized growth,"locus YDL101C, strain DUN1, hits give low values",0.996
same,normalized growth,"locus YDL134C, strain PPH21, hits give low values",0.991
same,normalized growth,"locus YDL185W, strain tfp1, hits give low values",1.01
same,normalized growth,"locus YDL192W, strain arf1, hits give low values",1.02
same,normalized growth,"locus YDR001C, strain nth1, hits give low values",0.989
same,normalized growth,"locus YDR069C, strain doa4, hits give low values",0.968
same,normalized growth,"locus YDR101C, strain arx1, hits give low values",1
same,normalized growth,"locus YDR137W, strain rgp1, hits give low values",1.15 [resistant] (active)
same,normalized growth,"locus YDR150W, strain NUM1, hits give low values",1.01 and 0.991
same,normalized growth,"locus YDR159W, strain sac3, hits give low values",0.948
same,normalized growth,"locus YDR162C, strain NBP2, hits give low values",0.97
same,normalized growth,"locus YDR195W, strain ref2",1.04
same,normalized growth,"locus YDR297W, strain sur2, hits give low values",0.976
same,normalized growth,"locus YDR318W, strain mcm21, hits give low values",1.02
same,normalized growth,"locus YDR334W, strain swr1, hits give low values",0.98
same,normalized growth,"locus YDR335W, strain msn5, hits give low values",0.977
same,normalized growth,"locus YDR363W, strain ESC2, hits give low values",0.884
same,normalized growth,"locus YDR388W, hits give low values",1.02
same,normalized growth,"locus YDR392W, strain spt3, hits give low values",0.801
same,normalized growth,"locus YDR502C, strain sam2, hits give low values",0.994
same,normalized growth,"locus YEL003W, strain gim4, hits give low values",0.987
same,normalized growth,"locus YEL037C, strain rad23, hits give low values",0.979
same,normalized growth,"locus YEL061C, strain CIN8 (second series), hits give low values",0.977
same,normalized growth,"locus YEL061C, strain CIN8, hits give low values",1.05
same,normalized growth,"locus YER002W, strain NOP16, hits give low values",0.997
same,normalized growth,"locus YER015W, strain faa2, hits give low values",0.991
same,normalized growth,"locus YER016W, strain bim1, hits give low values",0.966
same,normalized growth,"locus YER110C, hits give low values",1.03
same,normalized growth,"locus YER111C, strain swi4, hits give low values",0.975
same,normalized growth,"locus YER155C, strain BEM2 (second series), hits give low values",0.802 (active)
same,normalized growth,"locus YER155C, strain BEM2, hits give low values",1.01
same,normalized growth,"locus YER167W, strain BCK2, hits give low values",1
same,normalized growth,"locus YFR010W, strain ubp6, hits give low values",1.02
same,normalized growth,"locus YGL078C, strain dbp3, hits give low values",1.01
same,normalized growth,"locus YGL086W, strain mad1, hits give low values",1.02
same,normalized growth,"locus YGL167C, strain pmr1, hits give low values",0.989
same,normalized growth,"locus YGL173C, strain kem1, hits give low values",0.98
same,normalized growth,"locus YGL227W, strain vid30, hits give low values",0.969
same,normalized growth,"locus YGL240W, strain doc1, hits give low values",1.03
same,normalized growth,"locus YGL248W, strain PDE1, hits give low values",0.99
same,normalized growth,"locus YGL253W, strain hxk2, hits give low values",0.982
same,normalized growth,"locus YGR078C, strain PAC10, hits give low values",0.975 and 1.01
same,normalized growth,"locus YGR135W, strain pre9, hits give low values",0.987
same,normalized growth,"locus YGR229C, strain SMI1, hits give low values",0.948
same,normalized growth,"locus YGR252W, strain gcn5, hits give low values",0.994
same,normalized growth,"locus YHR013C, strain ard1, hits give low values",0.917
same,normalized growth,"locus YHR027C, strain rpn1, hits give low values",0.985
same,normalized growth,"locus YHR030C, strain SLT2, hits give low values",1.02 and 1.07
same,normalized growth,"locus YHR079C, strain IRE1 (second series), hits give low values",1.03
same,normalized growth,"locus YHR079C, strain IRE1, hits give low values",1.03
same,normalized growth,"locus YHR094C, strain hxt1, hits give low values",1.02
same,normalized growth,"locus YHR129C, strain ARP1, hits give low values",1.01
same,normalized growth,"locus YHR142W, strain chs7, hits give low values",0.949
same,normalized growth,"locus YHR200W, strain rpn10, hits give low values",1.01
same,normalized growth,"locus YIL066C, strain RNR3, hits give low values",1.01
same,normalized growth,"locus YIL073C, strain SPO22, hits give low values",1.1
same,normalized growth,"locus YIL125W, strain kgd1, hits give low values",1.02
same,normalized growth,"locus YIR030C, strain dcg1, hits give low values",1.02
same,normalized growth,"locus YJL092W, strain hpr5, hits give low values",0.985
same,normalized growth,"locus YJL095W, strain BCK1 (second series), hits give low values",0.991
same,normalized growth,"locus YJL095W, strain BCK1, hits give low values",0.945 and 1.05
same,normalized growth,"locus YJL115W, strain asf1, hits give low values",0.969
same,normalized growth,"locus YJL129C, strain trk1, hits give low values",0.969
same,normalized growth,"locus YJL134W, strain LCB3, hits give low values",1.01
same,normalized growth,"locus YJL154C, strain vps35, hits give low values",0.981
same,normalized growth,"locus YJL164C, strain tpk1, hits give low values",0.999
same,normalized growth,"locus YJL166W, strain qcr8, hits give low values",1
same,normalized growth,"locus YJL168C, strain set2, hits give low values",1.03
same,normalized growth,"locus YJL187C, strain SWE1 (second series), hits give low values",1
same,normalized growth,"locus YJR043C, strain POL32, hits give low values",1.02
